# Hit rate of the full screen: of about 85,000 compounds, about 440 (0.52%) showed an effect of 50% or more. The full list was thinned out, with strong results kept by preference.
# Assay: In vitro enzyme assay to detect hydrolysis of chlorophenol red-beta-D-[…] directly proportional to the number of Toxoplasma stably expressing beta-galactosidase
# Type: functional, organism-based, Toxoplasma gondii
# Set-up: scale not given: in the data most compounds retested in dose-response had high values
Compound,Percent Effect (50 µM) [%],Percent Effect (10 µM) [%]
Cc1ccc(CN(CCCn2ccnc2)Cc2c[nH]nc2C(C)(C)C)s1.O=C(O)CC(O)(CC(=O)O)C(=O)O,,-5.969
COCc1ccccc1C(=O)N1CCCC(c2cc(C)[nH]n2)C1 (stereo not drawn),,-0.6285
CNS(=O)(=O)c1c[nH]cn1,-8.669,
CCN(CC)S(=O)(=O)c1cc2c3c(c1)c(C)cc(=O)n3CCC2,,17.21
Cc1cc(NCCO)nc(N2CCCC2)c1C#N,,1.046
CCn1nc(C)c(NC(=O)c2nnn(Cc3ccccc3)c2OC)c1C,,55.69
Nc1ccn(-c2ccc(C(F)(F)F)cn2)n1,9.315,
CCCC(=O)N1CCN(C(=O)NCC)CC1,54.38,
Cn1ccnc1CN1CCC(c2ccnc(-c3cccc(O)c3)c2)C1 (stereo not drawn),,55.29
CN(Cc1ccco1)C(=O)Nc1ccc(N(C)C)nc1,24.04,
Cn1cc(CN)c(C(F)(F)F)n1,98.21,
COc1cc(Br)c(CN)cc1OC,44.43,
N#Cc1c(Cl)nsc1NCC1(c2ccccc2)CCC1,,79.2
COCC(=O)N1C[C@@H](OCc2cccnc2)[C@H]2OCCC[C@@H]21.O=C(O)C(F)(F)F,,1.724
CCCNc1cc(-c2c[nH]nc2C2CCN(C(=O)C3CCC3)C2)ccn1 (stereo not drawn),,94.14
NCc1ccc(N2CCS(=O)(=O)CC2)cc1,2.889,
N#Cc1ccnc(SCc2ccncc2)c1,30.75,
Cc1c(Cl)c(C(=O)N2CCCCC2)nn1C,24.41,
CN(C)S(=O)(=O)CCNC1CCCNC1 (stereo not drawn),23.13,
N[C@H]1CN(CC(=O)N2CCCCC2)C[C@@H]1C1CC1,3.394,

Compound,Percent Effect (50 µM) [%],Percent Effect (10 µM) [%]
CN(CC(=O)N1CCOCC1)Cc1cc(Br)cs1,6.245,
CC(C)Sc1ccccc1NS(=O)(=O)N(C)C,99.92,
CN(Cc1noc(C2CC2)n1)C1CCN(Cc2cccc(F)c2F)C1 (stereo not drawn),,67.09
CSCC(CCO)NC(=O)Nc1cccc(F)c1 (stereo not drawn),-3.551,
COc1ccc(C)cc1NC(=O)Cn1ccnc1,17.12,
CCC(Nc1cccc(OCC(F)(F)F)c1)C(N)=O (stereo not drawn),-6.008,
CNC(C)(C)c1ccc2c(c1)OCO2,-13.39,
Cn1cc(N2CC3(CCN(Cc4nccs4)CC3)OCC2=O)cn1.O=C(O)C(F)(F)F,,66.73
CSc1ccc(CN2C[C@@H]3CC[C@@](O)(c4ccc(C)cn4)[C@@H]3C2)cc1,,14.14
CN1CCN(Cc2c(-c3ccco3)[nH]c3ncccc23)CC1,,84.72
CCCc1cc(C(=O)N2CCOC(C(F)(F)F)C2)no1 (stereo not drawn),-10.86,
Cc1cc(NC(=O)c2ccc(F)cc2)[nH]n1,-8.221,
CNC(=O)N1CCCCCC1c1ccncc1 (stereo not drawn),14.5,
CC(Nc1cccc2c1OCCO2)C(=O)Nc1ccc(Cl)cc1 (stereo not drawn),,6.519
COc1c(C)cnc(CN(C)C)c1C,0.7571,
CCC(OC)C(=O)N1CC(Oc2ccccc2F)C1 (stereo not drawn),-7.864,
CCC(C(=O)Nc1ccc(C)cc1)N(C)C (stereo not drawn),-1.57,
CCc1nnc(Nc2cc(C)nc(C3CCN(c4ccncn4)C3)n2)s1 (stereo not drawn),,84.37
NC(c1ccccc1)C1(CO)CCC1 (stereo not drawn),8.034,
COc1ccc(C2NC(=O)c3cccnc3N2)cc1F (stereo not drawn),6.983,

Compound,Percent Effect (50 µM) [%],Percent Effect (10 µM) [%]
COCC(=O)N[C@H]1CN(CCS(C)(=O)=O)C[C@@H]1C(C)C,-7.194,
Cc1cccc(NC(=O)NC2CCN(C)CC2)c1,-9.939,
COCC(=O)N1CCN(c2ncnc3cccc(F)c23)CC1,,-5.192
COc1ccc(N2Cc3nc(N4CCCC4)ncc3C2=O)cc1Cl,,-14.31
Cc1nn(-c2ccc(F)cc2)cc1CN,-3.262,
Nc1cc(-c2cccnc2)on1,-0.8399,
Cc1ccc(Cl)cc1NC(=O)CN1CCNC(=O)C1,47.59,
COC(=O)c1ccc(C(=O)NC2(C#N)CCCC2)cc1,-9.94,
Cn1ncnc1CCNc1cc(C2CC(N)C2)ncn1 (stereo not drawn),22.67,
CCCC(C)C(=O)N1CCOCC1 (stereo not drawn),-3.427,
COc1c(C(=O)N2CCNC(=O)C2)cnc2c1c(C)nn2C,,0.4571
CCN(CC)C(=O)c1ccccc1N(C)S(C)(=O)=O,-4.295,
Cc1oc(-c2ccoc2)nc1CN1CCCCC1CCc1ccccc1 (stereo not drawn),,-14.19
CSc1ccc(CN(CCO)Cc2nccn2C)cc1,,19.56
CCC(C#N)NC(=O)c1ccc(Oc2cccnc2)cc1 (stereo not drawn),,-3.821
CCS(=O)(=O)N1CCOCC2(CCN(c3ccccn3)C2)C1.O=C(O)C(F)(F)F (stereo not drawn),,-1.246
CNc1cc(-c2cccc(OC)c2)[nH]n1,98.42,
CNC(C)CCNC(=O)c1cc(C)nn1C (stereo not drawn),-4.64,

# — ChEMBL document CHEMBL3988442, “University of Dundee, Small-Polar-MMV Screening Library” (2021)
